# According to PubChem BioAssay AID2314 (National Center for Advancing Translational Sciences (NCATS), 2010):
# Values joined by “and” are separate entries in the source; they are usually repeats but may differ in a detail not shown here. Equal values may be shown once. Hit rate of the full screen: of about 300,000 compounds, about 37,000 (12%) were called active. What follows is part of a selection rich in actives, with near analogues and random picks from the rest. A number with no mark means an inactive call. Rule as the data show it: active = max response mostly above about 13% (no sharp cut-off); inactive = mostly below about 14%.
# Test: Cycloheximide Counterscreen for Small Molecule Inhibitors of Shiga Toxin; also: read at 38.3 µM for the half of the compounds with a filed dose; 0% is about no effect
# Conditions: cell reporter, cycloheximide protein synthesis inhibition counterscreen; hits give high values
row,Compound,max response
1,C/C(=N\NC(=O)c1cccc(N2CCCC2=O)c1)c1ccc(N)cc1,27%
2,CCOc1ccc(NC(=O)CC2NCCNC2=O)cc1 (stereo unspecified),0.991%
3,Cc1ccc(-n2cc3ccc([N+](=O)[O-])cc3n2)cc1,46.9% (active)
4,O=C1CCN(CCc2ccccc2)CCN1CCOc1ccccc1,10.9% (active)
5,O=S(=O)(c1ccc(-c2ccno2)s1)N1CCCCC1,-3.51%
6,Cc1cc(S(=O)(=O)NC2CCCCC2)ccc1OCC(=O)NCc1cccnc1,-2.89%
7,COc1cccc(NC(=O)c2nn(-c3ccc(OC)cc3OC)c(=O)c3ccccc23)c1,-9.73%
8,CC(=O)Nc1ccc(S(=O)(=O)Nc2cc(C)cn(Cc3ccc(C)cc3)c2=O)cc1,10.7%
9,CCOc1ccc(NC(=O)COc2ccc(S(=O)(=O)N3CCCC3)cc2)cc1,1.08%
10,Cc1ccc(/C=N/NC(=O)CSc2nc3ccccc3o2)cc1,38.7% (active)
11,COc1ccc(C2C3=C(CCCC3=O)N(CC(=O)O)C3=C2C(=O)CCC3)cc1,-0.955%
12,O=C(Nc1ccc([N+](=O)[O-])cc1)C1CC12CCC2 (stereo unspecified),21.8% (active)
13,COc1ccc(OCC(=O)N2CCN(C(=O)c3cccs3)CC2)cc1,-2.3%
14,COC(=O)c1cc(S(=O)(=O)N2CCN(c3cc(C)ccc3C)CC2)c[nH]1,1.68%
15,CCN(CC)CCC(c1ccc2c(c1)OCO2)c1c(OC)cc(OC)c2c(-c3ccccc3)cc(=O)oc12 (stereo unspecified),-5.1% and -16.4%
16,O=C(c1ccc(S(=O)(=O)N2CCCC2)cc1)N1CCN(c2ccccc2F)CC1,-1.05%
17,Cc1ccc(O)c(NC(=O)COc2cc(C)ccc2C)c1,28.6% (active)
18,CS(=O)(=O)c1ccc2nc(NC(=O)CN3CCCCCC3)sc2c1,-1.48%
19,O=S(=O)(c1ccccc1)N1CN(Cc2ccc(F)cc2)c2nc3ccccc3nc21,19.8% (active)
20,O=c1c(-c2ccccc2)cnc2n1CCS2,-4.67%
21,CCC(=O)Nc1nnc(S(=O)(=O)N(CC(C)C)c2ccccc2)s1,10.1%
22,Cc1cc(C)nc(N/N=C/c2c(C)oc3ccccc23)n1,1.89%
23,O=C(Oc1cccc(O)c1)C1CCCCC1,1.32%
24,CCc1nonc1NC(=O)c1oc2ccc(Cl)cc2c1C,-1.57%

row,Compound,max response
1,CC1(c2ccc(Cl)cc2)NC(=O)N(CC(=O)c2ccc3c(c2)OCO3)C1=O (stereo unspecified),14.2%
2,CCCN1CCC(=O)N(C(CSc2ccc(OC)cc2)Cc2ccccc2)CC1 (stereo unspecified),6.9%
3,COc1ccc(NC(=S)N2CCCC(CO)C2)c(OC)c1 (stereo unspecified),-1.58%
4,Cc1ccc(S(=O)(=O)/N=C(/Nc2ccccn2)c2ccc(Cl)cc2)cc1,18.6% (active)
5,CN(CC(=O)NCCN1CCOCC1)S(=O)(=O)c1ccc(F)cc1,-1.49%
6,CN1CCN(c2nc(Nc3ccc(O)cc3)nc3ccccc23)CC1,-3.27%
7,CCOC(=O)C1=C(C)NC2=C(C(=O)CC(C)(C)C2)C1c1ccsc1 (stereo unspecified),8.09%
8,CCNC(=O)c1cnn(-c2ccccc2)c1-c1ccccc1,-0.397%
9,Cc1ccc(CC2(O)CCN(CCOc3ccc(O)cc3)CC2)cc1,4.37%
10,COc1ccc(CCc2nc(-c3cccs3)no2)cc1,67.2% (active)
11,Cc1cccc(Nc2nc(-c3ccccc3)cs2)n1,56.2% (active)
12,O=C(Cc1ccccc1)Nc1c(Cl)ccc2nsnc12,-0.56%
13,O=C(O)CCn1c(Cc2ccccc2)nc2ccccc21,-1.08%
14,Cc1ccc(C(C(=O)NCC2CCCO2)N(C(=O)c2snc(C(N)=O)c2N)c2ccc(C(C)C)cc2)o1 (stereo unspecified),8.94%
15,Cc1ccsc1/C=N/n1c(=S)[nH]nc(C)c1=O,-1.56%
16,CN(CC(=O)Nc1ccc(F)cc1)C(=O)c1ccc(-c2ccc(Cl)cc2)o1,10.2%
17,FC(F)(F)c1nnc2c3ccccc3c(Cl)nn12,-3.49%
18,COc1ccc(N2CCN(C(=O)/C(C#N)=C/c3ccccc3)CC2)cc1,14.2% (active)
19,O=C(NCc1cccnc1)Nc1ccccc1F,6.78%
20,CN1OC(COC(=O)c2ccc(Cl)cc2)CC1c1ccccc1 (stereo unspecified),66.4% (active)
21,Cc1nn2c(=O)cc(COC(=O)c3ccc(NC(=O)C(C)(C)C)cc3)nc2s1,-6.18%
22,COc1ccc(N=Cc2c(O)[nH]c3ccccc23)cc1OC,43.7% (active)
23,Cc1ccc(NC(=O)CN(C)CC(=O)Nc2cccc(F)c2)cc1[N+](=O)[O-],-3.93%
24,COc1cc(/C=N/O)cc(Br)c1OS(=O)(=O)c1ccc(C)cc1,1.45%

row,Compound,max response
1,Cc1ccc(C(=O)OCC(=O)NC(=O)Cc2ccccc2)c(O)c1,4.77%
2,Cc1ccc(S(=O)(=O)N(CCCN(C)C)Cc2ccc3c(c2)OCO3)cc1,1.74%
3,Cc1ccc(-n2c(C)nnc2SCC(=O)NC2CC2)cc1,1.87%
4,CC[C@]1(c2ccccc2OC)C(=O)N(C(=O)OC)N1C(=O)OC,29.1% (active)
5,COC(=O)/C=C/C(=O)NCc1ccco1,-1.68%
6,Clc1cc(NC2CCCCC2)ncn1,3.36%
7,CCOC(=O)C1(CCOc2ccccc2)CCN(Cc2cc(OC)cc(OC)c2)CC1,-1.48%
8,Cc1cccc(NC(=S)NCCc2ccc(F)cc2)c1C,6.6%
9,Cc1ccc(C)c(N2CCN(C(=O)Cn3ncn4cccc4c3=O)CC2)c1,-1.35%
10,CN(C(=O)CSc1nncc2ccccc12)C1CCCCC1,30.4% (active)
11,O=S(=O)(Nc1ccc2cn[nH]c2c1)c1ccccc1,5.04%
12,CCC1(C(=O)c2ccccc2)C(c2cccc([N+](=O)[O-])c2)C1(C(=O)OC)C(=O)OC (stereo unspecified),-5.04%
13,CCNc1c(NS(=O)(=O)c2ccc(C3CCCCC3)cc2)c(=O)oc2ccccc12,-5.65%
14,O=C(COC(=O)c1ccc(Cl)nc1)NCc1ccc2c(c1)OCO2,-4.58%
15,Cc1ccc(Nc2nnc(SCC(=O)c3cc4ccccc4o3)s2)cc1C,10.2%
16,O=C(c1ccc(-c2ccccc2)cc1)C1CCCN(C(=O)c2cncs2)C1 (stereo unspecified),-0.779%
17,C/C(=N\NC(=O)c1ccc(C)cc1)C1C(=O)c2ccccc2C1=O,23.4% (active)
18,Cn1nc([N+](=O)[O-])nc1Sc1ccc(C(C)(C)C)cc1,-3.02%
19,O=c1c2cc(-c3ccccc3)sc2nc2n1N=C(c1cccs1)CS2,57% (active)
20,Cc1cc2oc(=O)cc(CN3CCN(Cc4ccccc4)CC3)c2cc1C,1.14%
21,O=C(CSc1nc2ccccc2o1)N/N=C/c1ccccc1C(=O)O,13.7% (active)
22,Cc1ccc(S(=O)(=O)N2CC(C)N(S(C)(=O)=O)C2)cc1 (stereo unspecified),-4.88%
23,CN(C)/C=C/C(=O)c1ccccc1F,5.51%
24,O=C(Cc1ccccc1)N/N=C/c1ccc(Cl)cc1Cl,12%

row,Compound,max response
1,Cc1ccc(N2C(=O)CC(Sc3ncn[nH]3)C2=O)cc1 (stereo unspecified),-4.4%
2,CCCCCCCCCCCCN=C(N)N,13.5% (active)
3,CCOc1ccc(Nc2nc(Cc3nnc(SCC(=O)c4ccc(C)cc4)o3)cs2)cc1,-3.13%
4,COc1ccccc1C(C)NC(=O)Cc1ccsc1 (stereo unspecified),5.18%
5,COC(=O)c1sc(NC(=O)c2csc3c2CCCC3)nc1C,52.4% (active)
6,O=C(N/N=C\c1cccc(Br)c1)c1ccccc1-n1cccc1,1.75%
7,CCCC(O)(CCC)C(=O)NN(C(=O)CCl)c1cccc(C)c1,4.6%
8,Cc1ccc(SC(=O)COc2ccc(C)c(C)c2)cc1,-5.87%
9,CCOC(=O)CSc1nc2ccc(C)cc2n2cnnc12,7.14%
10,CN(C)CCNc1ccc(-c2n[nH]c(=O)c3ccccc23)cc1[N+](=O)[O-],-2.5%
11,O=S(=O)(NC1CC2CCC1C2)c1ccc(Cl)cc1 (stereo unspecified),-1.85%
12,O=C(NCC1CCCO1)c1cc2c([nH]c3ccccc32)c(-c2ccc(F)cc2)n1 (stereo unspecified),-1.44%
13,COc1cccc(-c2nc(S(=O)(=O)c3ccccc3)c(N3CCOCC3)o2)c1,-1.61%
14,COc1ccc(OC)c(/C(C)=N\NC(=O)c2cc3cc(Cl)ccc3n2C)c1,-5.13%
15,O=C(NCC(=O)N(Cc1cccs1)C(C(=O)NC1CCCCC1)c1ccco1)c1cccs1 (stereo unspecified),-2.31%
16,O=C(Nc1ccc2c(c1)OCCO2)C1CCCN(c2ncccn2)C1 (stereo unspecified),22% (active)
17,CCOC(=O)c1c(NC(=O)c2ccc(S(=O)(=O)N(C)CC3CCCO3)cc2)sc2c1CC(C)(C)NC2(C)C (stereo unspecified),-4.44%
18,Cc1ccc(S(=O)(=O)N2CCC(Oc3ccc(-n4cnnn4)cc3)CC2)cc1,-4.88%
19,CC(=O)c1cccc(-n2nnnc2SCC(=O)NNC(=O)C2CCCCC2)c1,0.0917%
20,O=C(CCc1nnc2ccc(NCc3ccco3)nn12)Nc1cc(F)ccc1F,-2.19%
21,CC(Cc1cccs1)NCc1ccc(Cl)cc1 (stereo unspecified),8.85%
22,COc1ccc(N(C(=O)c2ccc(C)cc2)S(=O)(=O)c2cccs2)cc1,10.9%
23,Cc1ccc(CCN2CC(C(=O)NCCc3ccccc3)CC2=O)cc1 (stereo unspecified),20.4%
24,CO/N=C(/CS(=O)(=O)c1ccc(Br)cc1)c1ccc(OC)cc1,0.74%
